Measured values: the supplement of paper PMC9177965

Legend:
[1] = system: HT29 RNF43 G659fs (RNF43 659mut, CRISPR-edited); assay: cell viability activity relative to DMSO (negative = inhibition); higher = more viable cells (less growth inhibition); conditions: 5 µM; 96 h
Procedure: (§1)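 Broad Repurposing Library primary screen at a single dose of 5 uM. HT29 sg-Ctrl and HT29 RNF43 G659fs CRISPR-edited isogenic cells were seeded at 2500 cells/well in 384-well plates in duplicate and treated for 96 h. Viability was read by CellTiter-Glo and reported as % activity relative to DMSO, with MG132 as the positive control (negative = growth inhibition).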

[2] = system: HT29 sg-Ctrl (RNF43 wildtype); assay: as above; conditions: 5 µM; 96 h
Procedure: as §1

SMILES: C[C@@H]1COCCN1c1cc(=O)n2c(n1)N(Cc1cncc(Cl)c1)[C@H](C(F)(F)F)CC2
- cell viability activity [1]: -57.9%
- cell viability activity [2]: 1.22%

SMILES: CCN(CC)c1ccc(C(=C2C=CC(=[N+](CC)CC)C=C2)c2ccccc2)cc1
- cell viability activity [1]: -97.7%
- cell viability activity [2]: -97.2%

SMILES: CC[C@@H](C(=O)[C@@H](C)[C@@H](O)[C@H](C)CCc1ccc(C)c(O)c1C(=O)O)[C@H]1O[C@](CC)([C@H]2CC[C@](O)(CC)[C@H](C)O2)C[C@@H]1C
- cell viability activity [1]: -65.8%
- cell viability activity [2]: -42.9%

SMILES: O=C(/C=C/c1cccc(S(=O)(=O)Nc2ccccc2)c1)NO
- cell viability activity [1]: -88.3%
- cell viability activity [2]: -73.9%

SMILES: CC(=O)O[C@@]12CO[C@@H]1C[C@H](O)[C@@]1(C)C(=O)[C@H](O)C3=C(C)[C@@H](OC(=O)[C@H](O)[C@@H](NC(=O)OC(C)(C)C)c4ccccc4)C[C@@](O)([C@@H](OC(=O)c4ccccc4)[C@H]21)C3(C)C
- cell viability activity [1]: -58.2%
- cell viability activity [2]: -58.6%

SMILES: Cc1ncc(-c2ccnc(Nc3ccc(S(C)(=O)=O)cc3)n2)n1C(C)C
- cell viability activity [1]: -91.5%
- cell viability activity [2]: -87.7%

SMILES: Cc1cn([C@H]2C[C@H](N=[N+]=[N-])[C@@H](CO)O2)c(=O)[nH]c1=O
- cell viability activity [1]: -29%
- cell viability activity [2]: -2.51%

SMILES: Cc1cc(Nc2ccc(NC(=O)c3ccc(Nc4ccnc5ccccc45)cc3)cc2)nc(N)n1
- cell viability activity [1]: -91%
- cell viability activity [2]: -93.7%

SMILES: C=C1C(=O)O[C@H]2[C@H]1CC/C(C)=C/CC[C@@]1(C)O[C@@H]21
- cell viability activity [1]: -28.1%
- cell viability activity [2]: -6.73%

SMILES: O=C1[C@H](Cc2ccc(O)cc2)N2C(=O)CCN(C(=O)NCc3ccccc3)[C@H]2CN1Cc1cccc2ccccc12
- cell viability activity [1]: -58.4%
- cell viability activity [2]: -41.8%

SMILES: COc1ccc2c(O[C@@H]3C[C@H]4C(=O)N[C@]5(C(=O)NS(=O)(=O)C6CC6)C[C@H]5/C=C\CCCCN(C)C(=O)[C@@H]4C3)cc(-c3nc(C(C)C)cs3)nc2c1C
- cell viability activity [1]: -30%
- cell viability activity [2]: -23.2%

SMILES: CC(C)c1cc(CNc2nc(Nc3cc(C4CC4)[nH]n3)cc(N3CCN(C)CC3)n2)on1
- cell viability activity [1]: -86.1%
- cell viability activity [2]: -84.3%

SMILES: O=C(O)c1ccc[n+]([O-])c1
- cell viability activity [1]: -66%
- cell viability activity [2]: -67.1%

SMILES: O=C(O)c1ccc(-n2nc(-c3ccccc3O)nc2-c2ccccc2O)cc1
- cell viability activity [1]: -27.9%
- cell viability activity [2]: -27.1%

SMILES: O=C1c2c(O)ccc(O)c2C(=O)c2c(NCCNCCO)ccc(NCCNCCO)c21
- cell viability activity [1]: -100%
- cell viability activity [2]: -99.7%

SMILES: COc1ccccc1S(=O)(=O)Nc1ccc2c(c1)CN(C)C(=O)N2
- cell viability activity [1]: -56.4%
- cell viability activity [2]: -63.5%

SMILES: CN(C)/N=N/c1[nH]cnc1C(N)=O
- cell viability activity [1]: -31.5%
- cell viability activity [2]: -26.5%

SMILES: Nc1cc(C(F)(F)F)c(-c2cc(N3CCOCC3)nc(N3CCOCC3)n2)cn1
- cell viability activity [1]: -75.9%
- cell viability activity [2]: -60.1%

SMILES: NC1(Cc2ccc(Cl)cc2)CCN(c2ncnc3[nH]ccc23)CC1
- cell viability activity [1]: -39.2%
- cell viability activity [2]: -20.8%

SMILES: CCCCCCCCCCCCCCCC[N+](C)(C)CCN(Cc1ccc(OC)cc1)c1ncccn1
- cell viability activity [1]: -95.1%
- cell viability activity [2]: -94.5%

SMILES: CC(C)Oc1ccc(C(=O)N[C@H](CNC(=O)CN(C)C)Cc2ccc(-c3cn4cccc([C@H](C)O)c4n3)cc2)cc1Cl
- cell viability activity [1]: -54.6%
- cell viability activity [2]: -59.4%

SMILES: CCCCNc1ncc2c(-c3ccc(CN4CCN(C)CC4)cc3)cn([C@H]3CC[C@H](O)CC3)c2n1
- cell viability activity [1]: -89.4%
- cell viability activity [2]: -91.1%

SMILES: Nc1nc(Nc2ccc3c(c2)CCC(N2CCCC2)CC3)nn1-c1cc2c(nn1)-c1ccccc1CCC2 (stereo unspecified)
- cell viability activity [1]: -28.9%
- cell viability activity [2]: -31.9%

SMILES: CC1(C)CC(=O)c2c(C(F)(F)F)nn(-c3ccc(C(N)=O)c(N[C@H]4CC[C@H](O)CC4)c3)c2C1
- cell viability activity [1]: -86.4%
- cell viability activity [2]: -78.4%

SMILES: Cc1cc(C(=O)NOCCO)c(Nc2ccc(I)cc2F)n(C)c1=O
- cell viability activity [1]: -83.4%
- cell viability activity [2]: -88.5%

SMILES: CN1CCCN=C1COC(=O)C(O)(c1ccccc1)C1CCCCC1 (stereo unspecified)
- cell viability activity [1]: -55.3%
- cell viability activity [2]: -50.3%

SMILES: C[C@H](Oc1ccc(S(C)(=O)=O)cc1C(=O)N1CCN(c2ncc(C(F)(F)F)cc2F)CC1)C(F)(F)F
- cell viability activity [1]: -65.2%
- cell viability activity [2]: -57.9%

SMILES: N#Cc1ccc(COC[C@H]2O[C@@H](n3c(NCc4ccc(Cl)c(Cl)c4)nc4c(N)ncnc43)[C@H](O)[C@@H]2O)cc1
- cell viability activity [1]: -24.9%
- cell viability activity [2]: -31.3%

SMILES: CC[C@H](CO)Nc1nc(NCc2ccc(-c3ccccn3)cc2)c2ncn(C(C)C)c2n1
- cell viability activity [1]: -92%
- cell viability activity [2]: -92.1%

SMILES: CC1NC(=O)C(N)CNC(=O)C(C2CCN=C(N)N2)NC(=O)/C(=C\NC(N)=O)NC(=O)C(CNC(=O)CC(N)CCCN)NC1=O (stereo unspecified)
- cell viability activity [1]: -29.5%
- cell viability activity [2]: 0.515%

SMILES: COc1cccc2cc(-c3nc([C@H]4CC[C@H](C(=O)O)CC4)n4ncnc(N)c34)[nH]c12
- cell viability activity [1]: -50.5%
- cell viability activity [2]: -27.5%

SMILES: OCc1ccc(-c2ccc(-c3ccc(CO)s3)o2)s1
- cell viability activity [1]: -51.5%
- cell viability activity [2]: -42.8%

SMILES: CCOC(=O)CCNc1cc(N2CCc3ccccc3CC2)nc(-c2ccccn2)n1
- cell viability activity [1]: -82.7%
- cell viability activity [2]: -27.5%
